Measurements published in PubChem BioAssay AID1159580 (chemical genetic matrix, 2015).
In all, about 5,500 compounds went through this assay and about 2,000 (36%) were called active. Not shown: some 18% with an inconclusive outcome. Rule as the data show it: active = normalized growth mostly below about 0.91 (no sharp cut-off); inconclusive = no clear call, values can overlap the other calls; inactive = mostly above about 0.92. The list shows a part of the results.

Assay: chemical genetic growth profiling, strain panel (AID 1159580);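 also: tested at 20 µM; growth read once vehicle control cultures reached saturation at 30 °C; 1 = growth at the plate median or of vehicle wells; lower values mean less growth of the strain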
Settings: growth OD
[1] = S. cerevisiae deletion strains, locus YAL013W, strain DEP1, hits give low values
[2] = S. cerevisiae deletion strains, locus YBR229C, strain ROT2, hits give low values
[3] = S. cerevisiae deletion strains, locus YDL101C, strain DUN1, hits give low values
[4] = S. cerevisiae deletion strains, locus YDR150W, strain NUM1, hits give low values
[5] = S. cerevisiae deletion strains, locus YEL061C, strain CIN8, hits give low values
[6] = S. cerevisiae deletion strains, locus YGR078C, strain PAC10, hits give low values
[7] = S. cerevisiae deletion strains, locus YHR030C, strain SLT2, hits give low values
[8] = S. cerevisiae deletion strains, locus YHR087W, strain rtc3, hits give low values
[9] = S. cerevisiae deletion strains, locus YJR043C, strain POL32, hits give low values
[10] = S. cerevisiae deletion strains, locus YJR075W, strain HOC1, hits give low values
[11] = S. cerevisiae deletion strains, locus YLR039C, strain RIC1, hits give low values
[12] = S. cerevisiae deletion strains, locus YLR058C, strain SHM2 (second series), hits give low values
[13] = S. cerevisiae deletion strains, locus YLR085C, strain ARP6, hits give low values
[14] = S. cerevisiae deletion strains, locus YLR262C, strain YPT6, hits give low values
[15] = S. cerevisiae deletion strains, locus YML094W, strain GIM5, hits give low values
[16] = S. cerevisiae deletion strains, locus YMR219W, strain ESC1, hits give low values
[17] = S. cerevisiae deletion strains, locus YMR263W, strain SAP30, hits give low values
[18] = S. cerevisiae deletion strains, locus YNL153C, strain GIM3, hits give low values
[19] = S. cerevisiae deletion strains, locus YNL298W, strain CLA4 (second series), hits give low values
[20] = S. cerevisiae deletion strains, locus YNL322C, strain KRE1, hits give low values
[21] = S. cerevisiae deletion strains, locus YNR030W, strain Alg12, hits give low values
[22] = S. cerevisiae deletion strains, locus YOL006C, strain TOP1, hits give low values
[23] = S. cerevisiae deletion strains, locus YPL055C, strain LGE1, hits give low values
[24] = S. cerevisiae deletion strains, locus YPL241C, strain CIN2, hits give low values
[25] = S. cerevisiae deletion strains, locus YPR135W, strain CTF4, hits give low values
[26] = S. cerevisiae strains, strain wild type, hits give low values

Measured: normalized growth

N/C(=N/OC(=O)C(Cl)Cl)c1cccc(Cl)c1Cl
inactive: [1] 1.02 | [2] 0.978 | [3] 0.943 | [4] 1 | [5] 0.997 | [6] 0.973 | [7] 0.94 | [8] 0.971 | [9] 0.979 | [10] 0.925 | S. cerevisiae deletion strains, locus YKL190W, strain CNB1, hits give low values 0.982 | [11] 0.936 | [12] 0.968 | [13] 1.04 | [14] 0.921 | [15] 1.03 | [16] 0.984 | [17] 0.992 | [18] 1.01 | [19] 0.965 | [20] 0.98 | [21] 1 | [22] 0.939 | [23] 1.03 | [24] 0.907 | [25] 1.22 | [26] 0.972

NC(=S)c1ccc2nonc2c1
inactive: [1] 0.999 | [2] 1 | [3] 0.984 | S. cerevisiae deletion strains, locus YDL134C, strain PPH21, hits give low values 0.986 | [4] 0.927 | [5] 1 | [6] 1 | S. cerevisiae deletion strains, locus YGR229C, strain SMI1, hits give low values 0.994 | [7] 0.991 | [8] 0.996 | [9] 1.02 | [10] 1.01 | [11] 1.04 | [12] 1 | [13] 0.945 | [14] 1.02 | [15] 0.982 | [16] 0.992 | [17] 1.03 | S. cerevisiae deletion strains, locus YMR307W, strain GAS1, hits give low values 1.03 | [18] 1.01 | [19] 1.02 | [20] 0.996 | [21] 0.988 | [22] 0.976 | [23] 1.09 | [24] 0.963 | [25] 1.13 | [26] 0.994

N/C(=N/OC(=O)c1ccccc1Cl)c1ccc2nonc2c1
active: [7] 0.825
inactive: S. cerevisiae deletion strains, locus YAR019C, strain CDC15, hits give low values 0.967 | S. cerevisiae deletion strains, locus YBL105C, strain PKC1, hits give low values 0.963 | S. cerevisiae deletion strains, locus YBR135W, strain CKS1, hits give low values 0.962 | S. cerevisiae deletion strains, locus YBR136W, strain MEC1, hits give low values 0.966 | S. cerevisiae deletion strains, locus YBR160W, strain CDC28, hits give low values 0.959 | S. cerevisiae deletion strains, locus YDL017W, strain CDC7, hits give low values 0.968 | S. cerevisiae deletion strains, locus YDL028C, strain MPS1, hits give low values 0.964 | [3] 0.977 | S. cerevisiae deletion strains, locus YDL108W, strain KIN28, hits give low values 0.973 | S. cerevisiae deletion strains, locus YDL132W, strain cdc53, hits give low values 0.958 | S. cerevisiae deletion strains, locus YDL214C, strain PRR2, hits give low values 0.978 | S. cerevisiae deletion strains, locus YDR052C, strain DBF4, hits give low values 0.976 | S. cerevisiae deletion strains, locus YDR054C, strain cdc34, hits give low values 0.95 | S. cerevisiae deletion strains, locus YDR226W, strain ADK1, hits give low values 0.975 | S. cerevisiae deletion strains, locus YDR477W, strain SNF1, hits give low values 0.989 | S. cerevisiae deletion strains, locus YER123W, strain YCK3, hits give low values 0.977 | S. cerevisiae deletion strains, locus YER133W, strain GLC7, hits give low values 0.961 | S. cerevisiae deletion strains, locus YFL009W, strain cdc4, hits give low values 0.965 | S. cerevisiae deletion strains, locus YFL029C, strain CAK1, hits give low values 0.963 | S. cerevisiae deletion strains, locus YFR003C, strain YPI1, hits give low values 0.972 | S. cerevisiae deletion strains, locus YFR019W, strain FAB1, hits give low values 0.956 | S. cerevisiae deletion strains, locus YFR028C, strain CDC14, hits give low values 0.977 | S. cerevisiae deletion strains, locus YGR040W, strain KSS1, hits give low values 0.976 | S. cerevisiae deletion strains, locus YGR052W, strain FMP48, hits give low values 1.05 | S. cerevisiae deletion strains, locus YGR092W, strain DBF2, hits give low values 0.847 | S. cerevisiae deletion strains, locus YHR079C, strain IRE1, hits give low values 0.963 | S. cerevisiae deletion strains, locus YHR082C, strain KSP1, hits give low values 1.01 | S. cerevisiae deletion strains, locus YHR205W, strain SCH9, hits give low values 0.971 | S. cerevisiae deletion strains, locus YIL147C, strain SLN1, hits give low values 0.96 | S. cerevisiae deletion strains, locus YJL095W, strain BCK1, hits give low values 0.904 | S. cerevisiae deletion strains, locus YJL128C, strain PBS2, hits give low values 0.985 | S. cerevisiae deletion strains, locus YJL157C, strain FAR1, hits give low values 0.977 | S. cerevisiae deletion strains, locus YJR016C, strain ILV3, hits give low values 0.966 | S. cerevisiae deletion strains, locus YJR066W, strain TOR1 (second series), hits give low values 0.915 | S. cerevisiae deletion strains, locus YJR066W, strain TOR1, hits give low values 0.947 | S. cerevisiae deletion strains, locus YKL048C, strain ELM1, hits give low values 0.985 | S. cerevisiae deletion strains, locus YKL067W, strain YNK1, hits give low values 0.986 | S. cerevisiae deletion strains, locus YKL101W, strain HSL1, hits give low values 0.991 | S. cerevisiae deletion strains, locus YKL193C, strain SDS22, hits give low values 0.965 | S. cerevisiae deletion strains, locus YKL203C, strain TOR2, hits give low values 1.01 | S. cerevisiae deletion strains, locus YLR113W, strain HOG1, hits give low values 0.96 | S. cerevisiae deletion strains, locus YLR133W, strain CKI1, hits give low values 0.994 | S. cerevisiae deletion strains, locus YLR403W, strain SFP1, hits give low values 0.96 | S. cerevisiae deletion strains, locus YML070W, strain DAK1, hits give low values 0.99 | S. cerevisiae deletion strains, locus YMR001C, strain CDC5, hits give low values 0.97 | S. cerevisiae deletion strains, locus YMR205C, strain PFK2 (second series), hits give low values 0.984 | S. cerevisiae deletion strains, locus YMR277W, strain FCP1, hits give low values 0.963 | S. cerevisiae deletion strains, locus YNL006W, strain LST8, hits give low values 0.974 | S. cerevisiae deletion strains, locus YNL020C, strain ARK1, hits give low values 0.98 | S. cerevisiae deletion strains, locus YNL161W, strain CBK1, hits give low values 0.973 | S. cerevisiae deletion strains, locus YNL183C, strain NPR1, hits give low values 0.955 | S. cerevisiae deletion strains, locus YNL207W, strain RIO2, hits give low values 0.964 | S. cerevisiae deletion strains, locus YNL222W, strain SSU72, hits give low values 0.968 | S. cerevisiae deletion strains, locus YNL307C, strain MCK1 (second series), hits give low values 0.982 | S. cerevisiae deletion strains, locus YOL078W, strain AVO1, hits give low values 0.972 | S. cerevisiae deletion strains, locus YOL136C, strain PFK27, hits give low values 0.983 | S. cerevisiae deletion strains, locus YOR061W, strain CKA2, hits give low values 0.985 | S. cerevisiae deletion strains, locus YOR119C, strain RIO1, hits give low values 1.07 | S. cerevisiae deletion strains, locus YOR231W, strain MKK1, hits give low values 0.96 | S. cerevisiae deletion strains, locus YOR329C, strain SCD5, hits give low values 0.97 | S. cerevisiae deletion strains, locus YPL031C, strain PHO85, hits give low values 0.966 | S. cerevisiae deletion strains, locus YPL153C, strain RAD53, hits give low values 0.959 | S. cerevisiae deletion strains, locus YPL204W, strain HRR25, hits give low values 0.95 | S. cerevisiae deletion strains, locus YPL209C, strain IPL1, hits give low values 0.968 | S. cerevisiae deletion strains, locus YPL256C, strain CLN2, hits give low values 0.963 | S. cerevisiae deletion strains, locus YPR025C, strain CCL1, hits give low values 0.962 | S. cerevisiae deletion strains, locus YPR106W, strain ISR1, hits give low values 0.981 | S. cerevisiae deletion strains, locus YPR111W, strain DBF20, hits give low values 0.974 | S. cerevisiae deletion strains, strain NNK1, hits give low values 0.98 | S. cerevisiae deletion strains, strain TSCII, hits give low values 0.962
